# Reference: PubChem BioAssay
# Experiment: probe aDKK1 binding to arrayed compounds – biochemical, biotinylated probe, 635/667 nm fluorescence, primary screen (AID 1099);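 also: score merges 667nm spot fluorescence with signal to noise across triplicate slides; reference of the scale not given here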
# Conditions: small-molecule microarray, higher = more signal
row,Structure (SMILES),composite z-score
1,CC1CC/C=C\[C@H]2OC34C=CCN(CCN5CCOCC5)C(=O)[C@H]3N(CCCO)C(=O)[C@@H]4C2C(=O)O1 (stereo not given in full),-0.399
2,COC(=O)C[C@H]1O[C@@]2(C[C@@H]1[Si](C)(C)C)C(=O)N(C)c1ccccc12,-0.251
3,O=C1C2C=CC(C(O)c3cccs3)N(Nc3ccc([N+](=O)[O-])cc3)C2C(=O)N1c1ccccc1 (stereo not given),0.352
4,Cc1ccc(S[C@]2(C(=O)NCc3ccccc3)CC(=O)N(Cc3ccccc3C(F)(F)F)[C@@H]2c2ccc(CO)cc2)cc1,0.0191
5,O=C1[C@H]2C=C(I)[C@H](C[C@@H]2c2ccccc2)[C@@]12CO2,-0.322
6,C=CC[C@@]12N=C(c3ccc(OCCCO)cc3)O[C@@H]1c1ccccc1N(CCC)C2=O,0.257
7,C=CCC(OC(C)=O)[C@@H]1[C@@H](N(Cc2cccc3ccccc23)C(=O)c2ccc(-c3ccccc3)cc2)c2cc(OCCCO)ccc2N1C(=O)Cc1ccc2ccccc2c1 (stereo not given in full),-0.0459
8,CCOC(=O)C1=CC[C@@H](c2ccccc2)N(S(=O)(=O)c2ccc(C)cc2)[C@H]1c1ccccc1I,0.655
9,O=C1O[C@H](c2ccccc2)[C@H](c2ccccc2)N2[C@H]1[C@@H](C(=O)O)[C@]1(C(=O)Nc3ccc(C#CCCO)cc31)[C@H]2c1ccc(OCCO)cc1,0.564
10,COc1ccc(C(O)C2C=CC3C(=O)NC(=O)C3N2Nc2ccc(Cl)cc2Cl)c2ccccc12 (stereo not given),0.913
11,COCCCNC(=O)[C@@]1(CCC(=O)OC(C)(C)C)COC(c2ccc(OCCCO)cc2)=N1,0.117
12,NC(=O)N1C(=O)C2C(C1=O)C1C=C(CCCO)C2C(C2CC2)N1Cc1sc2ccccc2c1Cl (stereo not given),-0.129
13,C=CCOC(=O)[C@@H]1[C@H]2C(=O)O[C@H](c3ccccc3)[C@H](c3ccccc3)N2[C@H](c2ccc(OCCOC(=O)[C@H]3C[C@H]4C(=O)N[C@@H](CCCCN(C)C)C(=O)N4[C@H]3c3ccc(O)cc3)cc2)[C@@]12C(=O)Nc1ccc(I)cc12,0.0904
14,CCCC=C(CCC)[C@@H](NC(=O)c1ccc(C(F)(F)F)cc1)c1ccc(C(F)(F)F)cc1,0.73
15,COc1cc(C(O)C2C=CC3C(=O)N(c4ccccc4)C(=O)C3N2Nc2ccccc2)cc(OC)c1OC (stereo not given),1.03
16,CC(=O)OCC1C2CC[C@H]3C(OCc4ccc(F)cc4C(F)(F)F)OC[C@]4(C)[C@H]3C2=C(CN4C(=O)OC(C)(C)C)[C@H](C)C1COC(C)=O (stereo not given in full),0.547
17,COC(=O)[C@@]1(Cc2ccc(F)cc2)[C@H]2c3cc(C(=O)N4CCCC4)n(Cc4cc(F)cc5c4OCOC5)c3C[C@H]2CN1C(=O)c1ccccc1,1.14
18,C[C@@H]1ON(c2ccccc2)[C@H](c2ccccc2)[C@H]1C(=O)O,-0.158

row,Structure (SMILES),composite z-score
1,C=CCC(OC(C)=O)[C@@H]1[C@@H](N(Cc2cc3ccccc3o2)C(=O)Cc2ccc(OC)cc2)c2cc(OCCCO)ccc2N1C(=O)c1ccc2ccccc2n1 (stereo not given in full),0.0671
2,COC(=O)[C@@]1(Cc2ccc(OC)cc2)[C@H]2c3cc(C(=O)N4CCCC4)n(Cc4c(CO)[nH]cc(C)c4=O)c3C[C@H]2CN1C(=O)c1ccccc1,2.01
3,COc1ccc(NN2C(C(O)c3ccc(I)cc3)C=CC3C(=O)N(C4CCCCC4)C(=O)C32)cc1 (stereo not given),0.519
4,O=C1O[C@H](c2ccccc2)[C@H](c2ccccc2)N2[C@H]1[C@@H](C(=O)N1CCN(c3ncccn3)CC1)[C@]1(C(=O)Nc3ccc(C#CCCO)cc31)[C@H]2c1ccc(O)cc1,-0.238
5,CC1CC/C=C\[C@H]2OC34C=CCN(c5ccc(Cl)cc5)C(=O)[C@H]3N(CCCCCCO)C(=O)[C@]4(C)C2C(=O)O1 (stereo not given in full),-0.13
6,O=C(NC1CC1)[C@@H]1c2ccccc2C(=O)N(Cc2cc(C(F)(F)F)cc(C(F)(F)F)c2)[C@H]1c1ccc(CO)cc1,-0.534
7,COc1ccc([Si](C)(C)[C@@H]2[C@@H](CC(=O)N3Cc4ccccc4C[C@H]3CO)O[C@]3(C(=O)N(Cc4ccc(N5CCOC5=O)cc4)c4ccccc43)[C@H]2C)cc1,-0.115
8,CN1C(=O)C2C(C1=O)C1C=C(CCCO)C2C(C2CC2)N1Cc1cccc(OC(F)(F)F)c1 (stereo not given),-0.656
9,[N-]=[N+]=Nc1ccccc1[C@@H]1OC(c2ccc(OCCCO)cc2)=N[C@]1(Cc1ccccc1)C(=O)NCCN1CCOCC1,0.652
10,COC(=O)[C@@]1(Cc2ccccc2)N=C(c2ccc(OCCCO)cc2)O[C@H]1c1ccccc1CN=[N+]=[N-],0.287
11,Cc1ccc(N2C(=O)c3ccccc3[C@](C)(C(=O)NCCCN(C)C)[C@@H]2c2ccc(CO)cc2)nc1,-0.0971
12,CC(C)N1C(=O)C[C@@](C(=O)NCCN2CCOCC2)(c2ccc([N+](=O)[O-])cc2)[C@H]1c1ccc(CO)cc1,-0.477
13,CN(C)CCCNC(=O)[C@@]1(Cc2ccccc2I)c2ccccc2C(=O)N(C2CCCCC2)[C@H]1c1ccc(CO)cc1,1.13
14,CC(C)N1C(=O)c2ccccc2[C@@H](C(=O)NCC(F)(F)F)[C@@H]1c1ccc(CO)cc1,-0.0674
15,CC(C)=C1C(=O)C(c2ccccc2)=C2CN3C(=O)N(CCc4ccccc4)C(=O)[C@]3(C)[C@H]21,0.915
16,COCCCNC(=O)[C@@]1(CCS(=O)(=O)c2ccccc2)COC(c2ccc(OCCCO)cc2)=N1,1.56
17,O=C1C2C=CC(C(O)C3CCCCC3)N(n3cnnc3)C2C(=O)N1Cc1ccccc1 (stereo not given),0.224
